In PubChem BioAssay AID651719 (The Scripps Research Institute Molecular Screening Center, 2012) one finds inhibition data, which are given here for 87 compounds.

Molecules are shown by their SMILES. The whole screen tested about 360,000 compounds, of which about 1,600 (0.44%) were called active. This excerpt belongs to a sample that is enriched for actives. A number with no mark means an inactive call.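 How the source made its calls: active means inhibition above the screen-wide average plus 3 SD (cut at about 13% in these data); inactive means the rest.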

For this experiment, the target named is Galanin receptor type 3 (Homo sapiens) (UniProt O60755). Kind of experiment: blockers of human galanin receptor 3 – cell-based, fluorescence readout, primary screen (AID 651719).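 Further: forskolin and galanin both at EC90 stimulate the cells; cAMP rise reported by CNG channel membrane potential dye signal; 0% = forskolin plus galanin with DMSO and 100% = forskolin alone.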 The conditions noted are these: HEK293 GalR3-CNG cAMP membrane potential fluorescence; at 3 µM; stronger effect = higher value; galR3 body fused to GalR1 C-terminus.
Chain of Galanin receptor type 3 (Homo sapiens) (O60755 1-299 limits assumed): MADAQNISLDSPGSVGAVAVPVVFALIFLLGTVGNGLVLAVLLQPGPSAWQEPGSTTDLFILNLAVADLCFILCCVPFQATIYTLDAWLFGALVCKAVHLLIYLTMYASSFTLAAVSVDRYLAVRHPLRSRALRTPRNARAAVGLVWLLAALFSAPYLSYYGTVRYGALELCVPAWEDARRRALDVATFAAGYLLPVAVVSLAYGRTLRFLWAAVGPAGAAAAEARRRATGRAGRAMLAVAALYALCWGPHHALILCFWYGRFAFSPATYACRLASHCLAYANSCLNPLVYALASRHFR
Regarding `CCCCCCCCn1c2c(c(=N)c3c1CCC3)CCCC2`, the inhibition – broadly, the change of the read-out against control, counted positive when it falls – is 30.2% (active). Consider `CCOC(=O)/C=C/c1ccccc1O`, for which the inhibition was -6.85%. For `COc1cc(C(=O)Nn2c(CC(C)C)nc3ccccc3c2=O)cc(OC)c1OC` the value was -0.49%; for `CN[C@H]1C[C@H]2c3[nH]c4c(-c5ccccc5)cccc4c3CCN2C(=O)[C@H]1[C@H](C)O`, -8.33%; for `Cn1nccc1C(=O)NC1CCCc2c1cnn2-c1ccc(F)cc1F` (configuration not stated), 99.2% (active). For `CC(=O)c1ccc(S(=O)(=O)NCC2CCN(C(=O)C(=O)c3cccs3)CC2)cc1` the value was -4.03%. To `CCOC(=O)N1CCN(C(=O)C[C@H]2C[C@@]3(C(=O)OC)C(=C[C@H](C4CCCC4)O[C@@H]3C)N(Cc3ccccc3)C2=O)CC1` belongs -2.22%; to `Brc1ccc(OCCn2ccnc2)cc1`, 0.74%; to `COc1ccc(C2CC(=O)Nc3sc(=N)c4c(N)c(C#N)c(N)nc4c32)cc1OC` (configuration not stated), 64.7% (active). With `COCCCNC(=O)C[C@H]1C[C@@]2(C(=O)OC)C(=C[C@H](C(C)(C)C)O[C@@H]2C)N(Cc2ccc3c(c2)OCO3)C1=O`, the inhibition was -0.33%. For `COC(=O)C1=C(C)N(Cc2ccccc2C(F)(F)F)C(=NCC2CC2)NC1c1cccc(Cl)c1` (configuration not stated) the value was -5.91%; for `COc1ccc(OC)c2c(N)c(C#N)c(C(F)(F)C(F)(F)F)nc12`, 1.89%; for `O=C(CSc1ccc(-c2cccs2)nn1)Nc1ccccc1F`, -4.48%. For `CCN1/C(=C\c2ccc3ccccc3[n+]2CC)Sc2cc(C)ccc21`, the inhibition is 45.8% (active). To `O=C(C(=O)N1CCC(CNS(=O)(=O)Cc2ccccc2)CC1)c1cc2ccccc2o1` belongs -6.6%. To `COc1cc(NC(=O)CSc2ccc(-c3cccnc3)nn2)cc(OC)c1` belongs -2.54%.

With `COc1ccccc1-c1c(C#N)c(N)nc2c1CCC2`, the inhibition is -3.19%. For `CC(=O)OC(C)C[N+](C)(C)C` (configuration not stated) the value was 32.6% (active); for `CC(C)CNc1cccc2c1S(=O)(=O)N[C@H](C)CO2`, -4.46%; for `Clc1c(OCCCn2ccnc2)ccc2ccccc12`, -12.1%. With `CCCOc1ccc(Cn2c(O)cc(=O)[nH]c2=O)cc1`, the inhibition is 4.51%. Regarding `CC1CCN(C(=O)c2ncn3c2C(=O)N[C@@H](C)C3)CC1`, the inhibition was -3.89%.

On to `CC(=O)C1=C(C)N(Cc2ccc(Cl)cc2)C(=S)NC1c1ccc(F)cc1` (configuration not stated), for which the inhibition is -2.41%. For `C[C@@H](CN1C2=NC[C@@H](Cc3ccccc3)N2C[C@H]1Cc1ccc(O)cc1)NC(=O)CCC1CCCCC1`, the inhibition was -7.8%. For the compound `CC(=O)c1c(C)[nH]c(C(=O)COC(=O)c2cccc(S(=O)(=O)N(C)c3ccccc3)c2)c1C`, the inhibition is 78.8% (active). Regarding `CC1(C)Cc2c(cnn2-c2cccc(F)c2)C(NC(=O)c2cc[n+]([O-])cc2)C1` (configuration not stated), the inhibition is -2.25%. For `COc1ccc(-c2cc(C(F)(F)F)nc(SCCC(=O)NCc3ccco3)n2)cc1` the value was -3.08%; for `COc1cc2c(cc1OC)CN(C(=O)c1cc(S(=O)(=O)N3CCCCC3)ccc1Cl)CC2`, -3.04%; for `COc1ccc(CCNc2nc3ccc(C)cc3n3cnnc23)cc1OC`, 18.6% (active). For `O=C1[C@@H](c2ccccc2)[C@@H](c2ccccc2)N1c1ccccc1` the value was -1.03%; for `O=C(NCc1ccccc1)[C@@H]1CCCN1C(=O)[C@@H](NS(=O)(=O)c1ccc(F)cc1F)C1CCCCC1`, -7.14%; for `C=CC[C@]12C[C@@]3(O[C@H](c4ccc(C(F)(F)F)cc4)N=C3C[C@H](c3ccc(OC)cc3)[C@H]1C)N(C1CCN(Cc3ccccc3)CC1)C2=O`, -4.57%. To `Cc1cccc(N2CCN(C(c3ccccc3)c3nnnn3CC3CCCO3)CC2)c1C` (configuration not stated) belongs -2.6%; to `CSc1nc(N)c(C#N)c(-c2ccccc2Cl)c1C#N`, 13.6% (active); to `COCCNc1nc(N)c([N+](=O)[O-])c(N2CCCCCC2)n1`, -10.6%.

With `O=C(Cc1ncc(C(F)(F)F)cc1Cl)Nc1cccc(Br)c1`, the inhibition was 2.24%. `COc1ccc(C(C)(O)c2nc(-c3ccc(C)c(C)c3)cs2)cc1` (configuration not stated): the inhibition is -5.12%. To `COC(=O)C1=C(C)N(Cc2ccccc2C(F)(F)F)C(=NCc2ccc(C(F)(F)F)cc2)NC1c1ccc(F)cc1` (configuration not stated) belongs -4.63%; to `CCOc1ccc(C(C)=O)cc1COC(=O)c1cnc(Cl)c(Cl)c1`, 13.8% (active). In the case of `COc1cc2c(cc1OC)CN(C(=O)c1ccc(S(=O)(=O)N3CCCCCC3)cc1)CC2`, the inhibition was 1.33%.

On to `C[C@H](O)[C@@H]1CN2CCc3ccc(-c4ccc5c(c4)OCO5)cc3[C@@H]2C[C@@H]1N(C)C(=O)C1CCCCC1`, for which the inhibition is -7.4%.

In the case of `CCOc1ccccc1C(=O)N1CCC[C@@H]1C(=O)N1CCC[C@H]1C(=O)NCc1ccccc1`, the inhibition is -4.67%. To `Cn1cnc([N+](=O)[O-])c1Sc1ccccc1` belongs -2.26%. For `O=C(NCc1ccccc1)[C@H]1CCCN1C(=O)[C@H]1CCCN1C(=O)N1CCOCC1` the value was -7.58%; for `CN(Cc1cccnc1)C(=O)c1cc(COc2ccc3ncccc3c2)on1`, 91.7% (active); for `C[C@H](CO)N1C[C@H](C)[C@@H](CN(C)C(=O)Nc2ccccc2F)OCc2cn(nn2)CCCC1=O`, -5.31%. Take `Nc1[nH]c(C(=O)c2ccc(Br)cc2)c(-c2ccc3c(c2)OCO3)c1C(=O)NCCc1c[nH]c2ccccc12`: the inhibition is -6.84%.

On to `COCc1c(C(=O)N/N=C\c2cccnc2)nnn1-c1nonc1N`, for which the inhibition is -5.53%. To `Cc1cc2c(nc1C)CCCN2C` belongs -4.98%; to `Cc1c(C=O)c2ccccc2n1CCOc1ccccc1`, 2.42%.

Turning to `C=CCN=C1NC(c2ccccc2)C(C(=O)OC)=C(C)N1Cc1ccc(C(F)(F)F)cc1` (configuration not stated), the inhibition was -6.78%. For `O=C(Nc1ccc(CSc2ccccc2)cc1)c1ccc(CN2CCOCC2)cc1`, the inhibition was 95.3% (active).

In the case of `CCOc1cc(C(=O)N2CCc3cc(OC)c(OC)cc3C2)ccc1OC(F)F`, the inhibition is 31.5% (active). `Cn1c(N)c(C(=O)COC(=O)c2cnc(Cl)c(Cl)c2)c(=O)n(C)c1=O`: the inhibition is 18.3% (active). For `COC(=O)C1=C(C)N(Cc2cccc(C(F)(F)F)c2)C(=NCc2ccccc2)NC1c1ccccc1C(F)(F)F` (configuration not stated) the value was -3.46%. With `COC(=O)[C@H](CC(C)C)NS(=O)(=O)c1c(F)cccc1F`, the inhibition was -4.91%.

For the compound `COC(=O)[C@]12C[C@H](CC(=O)NCc3ccccc3)C(=O)N(CCC3=CCCCC3)C1=C[C@H](C(C)(C)C)O[C@@H]2C`, the inhibition was -4.94%. For `CCOC(=O)c1c(NC(=O)CSc2nccc(=O)[nH]2)sc(C)c1C` the value was 14.3% (active); for `COC(=O)c1cc2c(c3c4cc(F)ccc4n(S(=O)(=O)c4ccccc4)c13)C(=O)N(Cc1ccccc1OC)C2`, -5.48%; for `CCOC(=O)CNC(=O)N(C)[C@H]1C[C@H]2c3[nH]c4c(-c5ccc6c(c5)OCO6)cccc4c3CCN2C(=O)[C@H]1[C@H](C)O`, -5.71%. To `COc1ccc(OC)c(C(=O)NC2CCCc3c2cnn3-c2cc(C)cc(C)c2)c1` (configuration not stated) belongs -8.72%. On to `CCCCCCCCN1C(=O)[C@@H](CC(=O)NCc2ccccc2)C[C@@]2(C(=O)OC)C1=C[C@H](C(C)(C)C)O[C@@H]2C`, for which the inhibition is -6.16%. To `Cc1cc(OC(=O)NCCc2ccc(F)cc2)ccc1F` belongs -6.58%; to `O=C1Nc2ccccc2C1=NN=Cc1ccco1`, -6.76%. For `COc1ccc(OC)c(NC(=O)CSc2nc(N)c(-c3ccccc3)c(=O)[nH]2)c1` the value was 29.8% (active); for `COc1ccc(-c2ccc3c(n2)CCCN3S(=O)(=O)c2ccc(C)cc2)cc1`, -6.68%; for `CCOC(=O)C1=C(C(=O)OCC)C2N(Cc3ccc(C#N)cc3)c3ccccc3[C@@]23C[C@@H](C(=O)OC)N(S(=O)(=O)c2ccc(F)cc2)C3=N1` (some centres not stated), -4.3%. For `Cc1ccc(C)c(CN2CCC(CNC(=O)C3CCCN(c4ncnc5c4nc4n5CCCCC4)C3)CC2)c1` (configuration not stated) the value was -1.9%. For `CCN(CC(=O)NCc1ccc(Cl)cc1)C(=O)CSc1ccccc1`, the inhibition is 46.6% (active).

Consider `COCCNC(=S)N(C)[C@H]1C[C@H]2c3[nH]c4ccccc4c3CCN2C[C@H]1[C@H](C)O`, for which the inhibition is -3.71%. For `Cc1cccc(NC(=O)c2ccc(S(=O)(=O)N(C)c3ccccc3)cc2)n1` the value was -6.82%; for `Cc1cc(C)c(C#N)c(SCc2[nH]nc3c2C(c2ccccc2)C(C#N)=C(N)O3)n1` (configuration not stated), 34.7% (active); for `CC(C)[C@H]1COCCS(=O)(=O)N1Cc1ccccc1-c1cccc2c1sc1ccccc12`, -3.29%. In the case of `O=C(NS(=O)(=O)c1cccs1)[C@H]1O[C@@H](n2ccc(=O)[nH]c2=O)[C@H](O)[C@@H]1O`, the inhibition was -5.05%. On to `Cc1ccccc1C(=O)N[C@H](C(=O)N1CCC[C@H]1C(=O)NCc1ccccc1)C(C)C`, for which the inhibition was -4.85%. For the compound `C[C@@H]1ON(C)[C@H]2C[C@H]3c4cc(N5CCOCC5)ccc4CCN3C[C@@H]12`, the inhibition was -4.65%.

As to `CCN(CC(=O)Nc1cc(Cl)ccc1C)C(=O)CSCc1ccccc1`, the inhibition was -6.08%. In the case of `c1ccc(CNc2ncnc3[nH]ncc23)cc1`, the inhibition is -4.19%. For `COc1ccc(-c2cc(C(=O)N(C)Cc3ccc(OC)c(OC)c3OC)c3ccccc3n2)cc1OC` the value was 2.03%; for `Cc1ccc(NC(=O)N2c3ccccc3SC2c2ccco2)c(C)c1` (configuration not stated), -5.21%.

Regarding `CN(C)C(=O)N1CCN(C(=O)[C@@H](Cc2ccccc2)NC(=O)[C@H]2O[C@@H](n3ccc(N)nc3=O)[C@H](O)[C@@H]2O)CC1`, the inhibition was -7.47%.

`O=S1(=O)c2ccc(Br)cc2-n2nncc2CN1Cc1cccc(Cl)c1`: the inhibition was -7.46%. To `CC1(C)CC(N2CCN(C(c3ccccc3)c3ccccc3)CC2)=CC(=[N+]2CCCCC2)C1` belongs 39.8% (active); to `CCCCNC(=O)c1ccccc1NC(=O)c1ccccc1N(C)S(C)(=O)=O`, -3.23%.

For `CC(C)(C)NCc1cc(Br)ccc1OC1CCCC1`, the inhibition is -9.54%. On to `Cc1nc(N)sc1N=Nc1c(C)n(C)n(-c2ccccc2)c1=O`, for which the inhibition was -1.11%. To `CCCN1Cc2cccc(C(=O)Nc3ccc(S(=O)(=O)N4CCCCCC4)cc3)c2C1=O` belongs -8.35%.
